The values below come from PubChem BioAssay (NCI).

About 83,000 compounds went through this panel and 20% of them were active in at least one assay; those are over-represented in the sample as a whole.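 How to read the values: 0–100, growth inhibition (40 = 60% inhibited); 0, no net growth; -100 to 0, cell death (-40 = 40% of starting cells died; -100 = all dead).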 The source made the active and inactive calls. How the source made its calls: active means growth percent below 10; inactive means the rest.

The assay relates to NCI-H322M lung. Nature of the assay: NCI-60 one-dose screen, 48 h (100 = growth as untreated, 0 = no growth, -100 = all killed). To be noted: 10 µM unless noted.
For the compound `CCCOc1ccc2nc(NC(=O)OC)[nH]c2c1`, the growth was 49.9% (inactive).

With `NS(=O)(=O)c1ccc(CN=C2NC(=O)S/C2=C\c2ccc(Br)cc2)cc1`, the growth is 91% (inactive). For `N=C(N)c1ccc(-c2ccc(-c3ccc4ccccc4c3)s2)s1` the value was 26.5% (inactive); for `COc1cc2nc(N3CCCC3)nc(Nc3ccccc3)c2cc1OC`, 19.3% (inactive). As for `C#Cc1cccc(NC(=O)c2ccccc2NC(=O)C=C)c1`, the growth is 101% [8.25 µM] (inactive). For `C#CC(F)(F)[C@]1(O)CC[C@H]2[C@@H]3CCC4=CC(=O)CCC4=C3[C@@H](c3ccc(C(C)=O)cc3)C[C@@]21C` the value was 96.7% (inactive). Consider `Cc1ccc(NC(=O)/C=C/c2ccccc2)c(C(N)=O)c1`, for which the growth was 63.1% (inactive). For `CCOc1cc2ncc(C#N)c(Nc3ccc(OCc4cccc(F)c4)c(Cl)c3)c2cc1NC(=O)CC1CCSS1` (stereo not drawn) the value was 6.49% (active); for `CCOC(=O)c1c(C(=O)OCC)c2cc(-c3ccn4c(C(=O)c5ccccc5)c(C(=O)OCC)c(C(=O)OCC)c4c3)ccn2c1C(=O)c1ccccc1`, 99.9% (inactive); for `NC(=O)c1cc(Br)ccc1NC(=O)/C=C/c1ccccc1`, 76.1% (inactive).

On to `COC(=O)[C@@H]1CCCN1C(=O)[C@@H]1CCCN1C(=O)[C@H](Cc1ccccc1)NC(=S)Nc1cc(C(F)(F)F)cc(C(F)(F)F)c1`, for which the growth is 89.7% (inactive). The same measure for `COc1ccc(-c2cc(=O)c3c(OC)c4ccoc4cc3o2)cc1`: 77.8% (inactive); for `NC(=NCCCC1(c2ccccc2)CCCC1)Nc1ccc(Cl)cc1`: 36.2% (inactive). As for `COC(=O)c1ccc(Cn2cnc3c(N)ncnc32)cc1`, the growth was 106% (inactive).

Take `Cc1ccc2oc(=O)cc(C3c4ccc([nH]4)C(c4cc(=O)oc5ccc(C)cc45)c4ccc([nH]4)C(c4cc(=O)oc5ccc(C)cc45)c4ccc([nH]4)C(c4cc(=O)oc5ccc(C)cc45)c4ccc3[nH]4)c2c1` (stereo not drawn): the growth was -10.2% (active). The same measure for `O=C1c2cccc3cccc(c23)C(=O)N1CCCCN1CCN(CCCCOc2ccc(-c3nc4ccc(N5CCOCC5)cc4[nH]3)cc2)CC1`: 94.8% (inactive); for `Cn1cc(-c2nonc2-c2cn(C)c3ccc(F)cc23)c2cc(F)ccc21`: 97.3% (inactive); for `CCOC(=O)n1cc(-c2nonc2-c2cn(C)c3ncccc23)c2cc(F)ccc21`: 85.8% (inactive).

In the case of `C=CC(COC(c1ccccc1)(c1ccccc1)c1ccccc1)N(CC)CC` (stereo not drawn), the growth is 87% (inactive).

For the compound `COCCNc1ccc2c3c(cccc13)C(=O)N(CCN(C)C)C2=O`, the growth was 23.1% (inactive). Take `O=C1CC(=NCC(=O)n2c(-c3ccccc3)nc3ccccc32)NN1`: the growth is 103% (inactive).

`CC/C=C\C[C@H]1C/C=C2/C(=O)C=C[C@H]2C/C=C\CCCC(=O)O1`: the growth was 37.7% (inactive). As to `CCOC(=O)c1sc2nc(-c3cccc(OC)c3)nc(N3CCOCC3)c2c1C`, the growth is 94.4% (inactive).

Regarding `CC(=O)Nc1ccc(S(=O)(=O)Nc2cccc(-c3nc(-c4ccc(NC(=O)c5cccnc5)cc4Cl)no3)c2)cc1`, the growth is 41.6% (inactive). The same measure for `COc1nc2c(c(=O)n1C)CN(Cc1ccccc1)C=N2`: 128% (inactive). For `CCC(=O)c1ccc(Cl)s1` the value was 134% (inactive).

Regarding `O=S(=O)(Nc1ccc(I)cc1F)c1ccc(-c2cnc(C3CC3)o2)cc1`, the growth is 86.2% (inactive). The same measure for `Cc1ccccc1COc1ccc(-c2onc(C)c2-c2ccc(Cl)cc2)cc1`: 97.6% (inactive); for `O=C(/C=C/c1ccc(C(F)(F)F)cc1)Nc1ccc(C=C2c3ccccc3C(=O)c3ccccc32)cc1`: 97.3% (inactive); for `COc1cccc2c1C(=O)c1c(O)c3c(c(O)c1C2=O)C[C@](O)(C(=O)CO)C[C@H]3O[C@@H]1C[C@@H](NC(=O)CCCN(C)C2(c3ccc(F)cc3)CC3CCC2C3)[C@H](O)[C@@H](C)O1` (stereo partly drawn): 49.1% (inactive). Turning to `O=C(O)c1ccc(NC(=O)c2ccc(-c3cccc([N+](=O)[O-])c3)o2)cc1`, the growth was 95% (inactive). The same measure for `O=c1cc(CSc2nnc(SCc3cc(=O)oc4c3ccc3ccccc34)o2)c2ccc3ccccc3c2o1`: 93.3% (inactive); for `O=C(COc1ccc(/C=C2\COc3ccccc3C2=O)cc1)Nc1nccs1`: 104% (inactive).

On to `NC(=NCCCOc1ccc(Cl)cc1)Nc1ccc(Cl)cc1`, for which the growth was 31.8% (inactive). For `N#CN1CC[C@H](C(=O)Nc2cc3cc(C(N)=O)ccc3cn2)C1` the value was 13.6% (inactive). Turning to `N#CCCN=Nc1c(O)[nH]c2ccc(F)cc12`, the growth is 103% (inactive). The same measure for `Nc1nc2ncc(CCNc3ccc(C(=O)O)cc3)nc2c(=O)[nH]1`: 125% (inactive).

Turning to `COc1cccc(-c2nc3sccn3c2-c2ccnc(NCCNS(=O)(=O)c3ccc(F)cc3)c2)c1`, the growth was 58.6% (inactive).
